Experimental data published in the supplement of paper PMC10849652.
Of roughly 7,900 targets only a part is listed; those with a hit were picked by preference. About 0.6% of all pairs of compound and target were hits.

Legend:
Assay in all cases: log2 fold change, soluble protein after heating vs DMSO (PISA); higher = thermal stabilisation; K562 cells, 10 uM, 30 min; active = over 0.2 and 3.5 SD of the protein, either way, in both replicates (recomputed)
[1] = compound: CN1CCN(CCOc2cc(OC3CCOCC3)c3c(Nc4c(Cl)ccc5c4OCO5)ncnc3c2)CC1 [saracatinib]
How it was run: (§1)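 Aliquots of K562 cells (2×10^6 cells/mL) treated with 10 μM compound for 30 min were heated for 3 min over 48°C-58°C. After pooling and extraction in PBS with 0.5% NP-40 at 4°C, soluble protein from a 21,000xg, 90 min spin was quantified by TMTpro 16plex LC-MS/MS with channel sums equalised. Thermal stability is expressed against control samples, from duplicates, as a log2 fold change.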

[2] = compound: CN1CCN(c2nc(C3=C(c4c[nH]c5ccccc45)C(=O)NC3=O)c3ccccc3n2)CC1 [sotrastaurin]
How it was run: as §1

[3] = compound: CN1CC[C@H](c2c(O)cc(O)c3c(=O)cc(-c4ccccc4Cl)oc23)[C@H](O)C1 [alvocidib]
How it was run: as §1

[4] = compound: CN1CCc2c(c3ccccc3n2Cc2ccc(C(=O)NO)cc2)C1 [Tubastatin A]
How it was run: as §1

[5] = compound: CNC(=O)C1=CC=CC=C1NC2=NC(=NC=C2Cl)NC3=C(C=C(C=C3)N4CCOCC4)OC
How it was run: as §1

[6] = compound: CNC(=O)c1ccc(Nc2ncc(C(F)(F)F)c(NCc3nccnc3N(C)S(C)(=O)=O)n2)cc1 [defactinib]
How it was run: as §1

[7] = compound: CNCc1ccc(-c2[nH]c3cc(F)cc4c3c2CCNC4=O)cc1 [rucaparib]
How it was run: as §1

[8] = compound: CNc1nc(-c2ccc3c(N)n[nH]c3c2)cc(N2C[C@@H](C(=O)NC3CCCCC3)CC[C@H]2C)n1
How it was run: as §1

[9] = compound: COC(=O)N[C@@H](C)CNc1nccc(-c2cn(C(C)C)nc2-c2cc(Cl)cc(NS(C)(=O)=O)c2F)n1 [encorafenib]
How it was run: as §1

[10] = compound: COC(=O)[C@H](CCSC)NC(=O)C1=C(C=C(C=C1)NC[C@H](CS)N)C2=CC=CC=C2
How it was run: as §1

[11] = compound: COC1=CC=C(C=C1)CN2C=CC3=C2C=C(C=C3)C(=O)NO
How it was run: as §1

[12] = compound: CON(C)C(=O)N1N=C(c2cc(F)ccc2F)S[C@@]1(CCCN)c1ccccc1 [filanesib]
How it was run: as §1

[13] = compound: CO[C@H]1C[C@@H]2CC[C@@H](C)[C@@](O)(O2)C(=O)C(=O)N2CCCC[C@H]2C(=O)O[C@H]([C@H](C)C[C@@H]2CC[C@H](n3cnnn3)[C@H](OC)C2)CC(=O)[C@H](C)/C=C(\C)[C@@H](O)[C@@H](OC)C(=O)[C@H](C)C[C@H](C)/C=C/C=C/C=C/1C [zotarolimus]
How it was run: as §1

[14] = compound: COc1cc(C(=O)O)ccc1NC(=O)[C@@H]1N[C@@H](CC(C)(C)C)[C@](C#N)(c2ccc(Cl)cc2F)[C@H]1c1cccc(Cl)c1F [idasanutlin]
How it was run: as §1

[15] = compound: COc1cc(Nc2ncc3c(n2)-c2ccc(Cl)cc2C(c2c(F)cccc2OC)=NC3)ccc1C(=O)O [alisertib]
How it was run: as §1

[16] = compound: COc1cc2nc(-c3cc(F)ccc3O)nc(N[C@@H]3CNC[C@H]3C(C)(C)O)c2cc1OC
How it was run: as §1

[17] = compound: COc1cc2ncnc(Nc3ccc(F)c(Cl)c3)c2cc1OCCCN1CCOCC1 [gefitinib]
How it was run: as §1

[18] = compound: COc1cccc2cc(-c3nc([C@H]4CC[C@H](C(=O)O)CC4)n4ncnc(N)c34)[nH]c12
How it was run: as §1

[19] = compound: CS(=O)(=O)CCNCc1ccc(-c2ccc3ncnc(Nc4ccc(OCc5cccc(F)c5)c(Cl)c4)c3c2)o1 [lapatinib]
How it was run: as §1

[20] = compound: CS(=O)(=O)N1CCN(Cc2cc3nc(-c4cccc5[nH]ncc45)nc(N4CCOCC4)c3s2)CC1 [pictilisib]
How it was run: as §1

Measured: log2 fold change

PEX11B (UniProt O96011)
Sequence of UniProt O96011 (O96011 whole entry, looked up, change not shown): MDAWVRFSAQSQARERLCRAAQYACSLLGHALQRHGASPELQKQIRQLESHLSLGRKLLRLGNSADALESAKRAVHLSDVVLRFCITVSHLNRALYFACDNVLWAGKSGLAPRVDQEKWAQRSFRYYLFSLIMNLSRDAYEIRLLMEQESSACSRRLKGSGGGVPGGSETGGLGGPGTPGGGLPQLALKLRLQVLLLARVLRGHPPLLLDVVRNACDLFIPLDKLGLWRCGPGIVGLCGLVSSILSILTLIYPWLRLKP
inactive: [1] 0.052 | [2] -0.009 | [3] -0.001 | [4] -0.021 | [5] 0.001 | [6] -0.042 | [7] -0.006 | [8] -0.022 | [9] 0.024 | [10] -0.041 | [11] 0.021 | [12] -0.038 | [13] -0.009 | [14] -0.076 | [15] -0.071 | [16] -0.063 | [17] -0.037 | [18] 0.019 | [19] 0.023 | [20] 0.004

PRG4 (UniProt Q92954)
inactive: [1] 0.008 | [2] 0.136 | [3] 0.007 | [4] 0.004 | [5] 0.14 | [6] 0.055 | [7] -0.072 | [8] 0.031 | [9] 0.001 | [10] -0.109 | [11] 0.17 | [12] 0.081 | [14] 0.174 | [15] 0.01 | [17] 0.034 | [18] 0.229 | [20] -0.062
active: [13] -0.955

POLR3D (UniProt P05423)
inactive: [1] 0.264 | [2] -0.029 | [3] 0.024 | [4] 1.53 | [5] -0.074 | [6] -0.027 | [8] 0.425 | [10] -0.08 | [11] -0.014 | [12] 0.041 | [13] 0.065 | [15] -0.091 | [16] -0.017 | [17] 0.036 | [18] -0.136 | [19] -0.001 | [20] 0.013
active: [14] 0.574

PNN (UniProt Q9H307)
inactive: [1] -0.037 | [2] -0.044 | [3] -0.12 | [5] -0.067 | [7] 0.303 | [8] -0.071 | [9] -0.174 | [11] -0.004 | [12] 0.083 | [13] -0.047 | [14] 0.125 | [15] -0.017 | [16] -0.14 | [17] 0.031 | [18] 0.056 | [19] -0.037 | [20] -0.015

PDSS2 (UniProt Q86YH6)
Sequence of UniProt Q86YH6 (Q86YH6 whole entry, looked up): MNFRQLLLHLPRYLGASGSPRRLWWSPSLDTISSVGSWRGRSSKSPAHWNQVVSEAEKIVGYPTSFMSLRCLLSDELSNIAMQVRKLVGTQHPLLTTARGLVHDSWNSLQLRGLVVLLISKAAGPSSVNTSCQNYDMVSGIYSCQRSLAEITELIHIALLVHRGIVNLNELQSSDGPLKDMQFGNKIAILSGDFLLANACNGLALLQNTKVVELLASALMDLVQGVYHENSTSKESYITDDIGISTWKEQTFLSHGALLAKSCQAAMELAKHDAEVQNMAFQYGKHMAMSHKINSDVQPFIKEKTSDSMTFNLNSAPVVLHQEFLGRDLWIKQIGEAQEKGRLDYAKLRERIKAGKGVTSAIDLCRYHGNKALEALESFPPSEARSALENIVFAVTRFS
inactive: [1] 0.159 | [2] 0.218 | [3] -0.053 | [4] -0.013 | [5] -0.019 | [6] -0.076 | [7] 0.07 | [8] -0.025 | [9] -0.154 | [10] -0.042 | [11] 0.23 | [12] 0.025 | [13] 0.184 | [14] 0.157 | [16] -0.286 | [17] 0.15 | [19] 0.162 | [20] -0.038

PAK4 (UniProt O96013)
inactive: [1] -0.047 | [2] 0.098 | [3] -0.06 | [4] 0.005 | [5] -0.012 | [6] -0.017 | [7] -0.067 | [8] 0 | [9] 0.085 | [10] 0.03 | [11] -0.106 | [12] 0.068 | [13] 0.03 | [14] -0.021 | [15] 0.153 | [16] 0.195 | [17] 0 | [18] 0.075 | [19] -0.047 | [20] 0.072

PTPMT1 (UniProt Q8WUK0)
Sequence of UniProt Q8WUK0 (Q8WUK0 whole entry, looked up): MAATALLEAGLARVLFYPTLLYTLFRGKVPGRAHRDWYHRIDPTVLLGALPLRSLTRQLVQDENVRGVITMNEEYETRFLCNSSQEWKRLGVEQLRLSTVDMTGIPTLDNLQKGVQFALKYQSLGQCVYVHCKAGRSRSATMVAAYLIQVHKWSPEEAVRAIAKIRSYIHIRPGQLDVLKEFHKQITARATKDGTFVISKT
active: [16] -0.327
inactive: [1] -0.037 | [2] -0.059 | [3] -0.008 | [4] -0.063 | [5] 0.027 | [6] -0.07 | [7] -0.118 | [8] -0.019 | [9] 0.044 | [10] 0.045 | [11] -0.084 | [12] -0.26 | [13] -0.027 | [14] -0.002 | [15] 0.006 | [17] -0.021 | [18] 0.034 | [19] -0.064 | [20] 0.02

PRKD2 isoform 3 (UniProt Q9BZL6)
Sequence of UniProt Q9BZL6 (Q9BZL6 whole entry, looked up): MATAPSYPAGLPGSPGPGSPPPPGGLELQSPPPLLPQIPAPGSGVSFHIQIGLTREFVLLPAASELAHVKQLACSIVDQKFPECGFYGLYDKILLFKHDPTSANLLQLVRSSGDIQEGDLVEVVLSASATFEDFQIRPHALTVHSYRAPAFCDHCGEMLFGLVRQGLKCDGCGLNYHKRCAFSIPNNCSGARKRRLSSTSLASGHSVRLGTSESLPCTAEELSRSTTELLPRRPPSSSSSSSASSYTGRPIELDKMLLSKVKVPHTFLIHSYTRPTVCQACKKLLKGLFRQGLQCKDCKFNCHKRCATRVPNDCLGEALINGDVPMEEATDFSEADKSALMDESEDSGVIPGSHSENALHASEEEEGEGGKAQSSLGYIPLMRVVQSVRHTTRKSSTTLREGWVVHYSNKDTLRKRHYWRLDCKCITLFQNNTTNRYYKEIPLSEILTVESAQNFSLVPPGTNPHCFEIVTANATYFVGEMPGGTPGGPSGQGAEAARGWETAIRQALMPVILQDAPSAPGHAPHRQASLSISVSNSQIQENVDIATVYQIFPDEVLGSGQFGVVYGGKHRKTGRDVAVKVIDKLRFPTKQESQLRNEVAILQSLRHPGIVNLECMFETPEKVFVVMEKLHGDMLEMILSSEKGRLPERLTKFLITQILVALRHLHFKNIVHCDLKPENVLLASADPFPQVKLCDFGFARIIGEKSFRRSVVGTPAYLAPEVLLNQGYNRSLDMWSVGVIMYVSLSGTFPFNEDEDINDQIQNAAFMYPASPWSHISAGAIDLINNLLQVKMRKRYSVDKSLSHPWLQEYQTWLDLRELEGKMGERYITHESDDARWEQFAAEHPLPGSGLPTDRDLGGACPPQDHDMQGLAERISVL
inactive: [1] -0.031 | [2] -0.273 | [3] 0.034 | [4] 0 | [5] -0.242 | [6] -0.004 | [8] -0.075 | [10] -0.024 | [11] -0.05 | [12] -0.037 | [13] -0.125 | [14] 0.078 | [15] -0.03 | [16] -0.042 | [17] -0.159 | [18] 0.033 | [19] -0.011 | [20] -0.17

PSMD9 (UniProt O00233)
Sequence of UniProt O00233 (O00233 whole entry, looked up): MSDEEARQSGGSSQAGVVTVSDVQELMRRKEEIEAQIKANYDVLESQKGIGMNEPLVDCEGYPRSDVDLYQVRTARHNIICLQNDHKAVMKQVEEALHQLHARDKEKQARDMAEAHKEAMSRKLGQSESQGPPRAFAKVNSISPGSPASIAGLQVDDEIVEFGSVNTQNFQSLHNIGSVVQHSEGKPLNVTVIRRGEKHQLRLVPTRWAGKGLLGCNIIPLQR
inactive: [1] -0.022 | [2] 0.001 | [3] -0.012 | [4] 0.002 | [5] -0.016 | [6] -0.034 | [7] -0.004 | [8] -0.031 | [9] -0.023 | [10] 0.005 | [11] -0.028 | [12] -0.053 | [13] -0.021 | [14] 0.005 | [15] -0.074 | [16] 0.056 | [17] -0.013 | [18] -0.005 | [19] -0.021
active: [20] -0.261

PTPA (UniProt A6PVN8)
inactive: [1] 0.21 | [2] 0.003 | [3] 0.034 | [4] 0.131 | [5] -0.133 | [6] -0.045 | [7] 0.072 | [8] -0.008 | [9] 0.077 | [10] 0.039 | [12] 0.019 | [13] -0.143 | [14] 0.09 | [15] -0.383 | [16] -0.085 | [17] 0.021 | [18] 0.297 | [19] 0.043 | [20] 0.035

PARN (UniProt O95453)
Sequence of UniProt O95453 (O95453 whole entry, looked up): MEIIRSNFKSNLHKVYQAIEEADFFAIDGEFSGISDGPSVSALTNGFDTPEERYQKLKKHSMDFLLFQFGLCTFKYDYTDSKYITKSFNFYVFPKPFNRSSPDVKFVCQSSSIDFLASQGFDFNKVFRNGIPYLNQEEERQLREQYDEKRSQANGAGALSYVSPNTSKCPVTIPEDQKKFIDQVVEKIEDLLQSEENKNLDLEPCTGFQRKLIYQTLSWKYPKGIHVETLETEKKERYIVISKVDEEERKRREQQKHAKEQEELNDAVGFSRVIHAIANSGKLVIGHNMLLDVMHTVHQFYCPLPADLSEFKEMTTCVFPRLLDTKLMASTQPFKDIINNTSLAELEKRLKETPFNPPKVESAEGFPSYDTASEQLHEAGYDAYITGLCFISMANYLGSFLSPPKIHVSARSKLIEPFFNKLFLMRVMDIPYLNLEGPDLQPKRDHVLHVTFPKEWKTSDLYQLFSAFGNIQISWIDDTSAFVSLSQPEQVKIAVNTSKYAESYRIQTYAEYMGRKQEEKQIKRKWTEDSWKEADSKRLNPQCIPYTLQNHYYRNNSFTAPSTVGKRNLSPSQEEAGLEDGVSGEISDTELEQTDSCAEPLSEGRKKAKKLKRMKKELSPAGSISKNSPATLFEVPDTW
inactive: [1] -0.013 | [2] -0.008 | [3] -0.118 | [4] -0.017 | [5] 0.02 | [6] -0.141 | [7] 0.079 | [8] -0.022 | [9] 0.04 | [10] 0.014 | [11] 0.001 | [12] -0.015 | [13] -0.009 | [14] -0.028 | [15] 0.001 | [16] 0.051 | [17] -0.009 | [18] 0.04 | [19] -0.028 | [20] -0.036

PEX5 isoform 4 (UniProt P50542)
inactive: [1] -0.425 | [2] -0.207 | [3] -0.088 | [4] 0.077 | [5] 0.178 | [6] 0.006 | [8] 0.182 | [10] -0.097 | [12] 0.064 | [13] -0.048 | [14] -0.15

PSMD6 (UniProt Q15008)
inactive: [1] -0.044 | [2] -0.035 | [3] 0.056 | [4] 0.025 | [5] 0.013 | [6] 0.046 | [7] 0.051 | [8] 0.062 | [9] 0.056 | [10] -0.021 | [11] -0.02 | [12] 0.042 | [13] 0.017 | [14] -0.013 | [15] -0.091 | [16] -0.062 | [17] -0.021 | [18] -0.045 | [19] 0.102 | [20] -0.036

POLB (UniProt P06746)
inactive: [1] -0.21 | [2] -0.16 | [3] 0.195 | [4] 0.138 | [5] 0.062 | [7] 0.095 | [8] 0.05 | [9] 0.031 | [12] -0.155 | [13] 0.215 | [16] 0.037 | [17] 0.199 | [19] -0.006 | [20] -0.022

PI4K2B (UniProt Q8TCG2)
inactive: [1] -0.067 | [2] 0.04 | [3] -0.05 | [4] 0.028 | [5] -0.016 | [6] 0.003 | [7] 0.097 | [8] -0.096 | [9] -0.148 | [10] -0.099 | [11] -0.035 | [12] -0.059 | [13] -0.014 | [14] -0.034 | [15] -0.059 | [17] 0.4 | [18] -0.054 | [20] 0.051

PIKFYVE (UniProt Q9Y2I7)
Sequence of UniProt Q9Y2I7 (Q9Y2I7 whole entry, looked up): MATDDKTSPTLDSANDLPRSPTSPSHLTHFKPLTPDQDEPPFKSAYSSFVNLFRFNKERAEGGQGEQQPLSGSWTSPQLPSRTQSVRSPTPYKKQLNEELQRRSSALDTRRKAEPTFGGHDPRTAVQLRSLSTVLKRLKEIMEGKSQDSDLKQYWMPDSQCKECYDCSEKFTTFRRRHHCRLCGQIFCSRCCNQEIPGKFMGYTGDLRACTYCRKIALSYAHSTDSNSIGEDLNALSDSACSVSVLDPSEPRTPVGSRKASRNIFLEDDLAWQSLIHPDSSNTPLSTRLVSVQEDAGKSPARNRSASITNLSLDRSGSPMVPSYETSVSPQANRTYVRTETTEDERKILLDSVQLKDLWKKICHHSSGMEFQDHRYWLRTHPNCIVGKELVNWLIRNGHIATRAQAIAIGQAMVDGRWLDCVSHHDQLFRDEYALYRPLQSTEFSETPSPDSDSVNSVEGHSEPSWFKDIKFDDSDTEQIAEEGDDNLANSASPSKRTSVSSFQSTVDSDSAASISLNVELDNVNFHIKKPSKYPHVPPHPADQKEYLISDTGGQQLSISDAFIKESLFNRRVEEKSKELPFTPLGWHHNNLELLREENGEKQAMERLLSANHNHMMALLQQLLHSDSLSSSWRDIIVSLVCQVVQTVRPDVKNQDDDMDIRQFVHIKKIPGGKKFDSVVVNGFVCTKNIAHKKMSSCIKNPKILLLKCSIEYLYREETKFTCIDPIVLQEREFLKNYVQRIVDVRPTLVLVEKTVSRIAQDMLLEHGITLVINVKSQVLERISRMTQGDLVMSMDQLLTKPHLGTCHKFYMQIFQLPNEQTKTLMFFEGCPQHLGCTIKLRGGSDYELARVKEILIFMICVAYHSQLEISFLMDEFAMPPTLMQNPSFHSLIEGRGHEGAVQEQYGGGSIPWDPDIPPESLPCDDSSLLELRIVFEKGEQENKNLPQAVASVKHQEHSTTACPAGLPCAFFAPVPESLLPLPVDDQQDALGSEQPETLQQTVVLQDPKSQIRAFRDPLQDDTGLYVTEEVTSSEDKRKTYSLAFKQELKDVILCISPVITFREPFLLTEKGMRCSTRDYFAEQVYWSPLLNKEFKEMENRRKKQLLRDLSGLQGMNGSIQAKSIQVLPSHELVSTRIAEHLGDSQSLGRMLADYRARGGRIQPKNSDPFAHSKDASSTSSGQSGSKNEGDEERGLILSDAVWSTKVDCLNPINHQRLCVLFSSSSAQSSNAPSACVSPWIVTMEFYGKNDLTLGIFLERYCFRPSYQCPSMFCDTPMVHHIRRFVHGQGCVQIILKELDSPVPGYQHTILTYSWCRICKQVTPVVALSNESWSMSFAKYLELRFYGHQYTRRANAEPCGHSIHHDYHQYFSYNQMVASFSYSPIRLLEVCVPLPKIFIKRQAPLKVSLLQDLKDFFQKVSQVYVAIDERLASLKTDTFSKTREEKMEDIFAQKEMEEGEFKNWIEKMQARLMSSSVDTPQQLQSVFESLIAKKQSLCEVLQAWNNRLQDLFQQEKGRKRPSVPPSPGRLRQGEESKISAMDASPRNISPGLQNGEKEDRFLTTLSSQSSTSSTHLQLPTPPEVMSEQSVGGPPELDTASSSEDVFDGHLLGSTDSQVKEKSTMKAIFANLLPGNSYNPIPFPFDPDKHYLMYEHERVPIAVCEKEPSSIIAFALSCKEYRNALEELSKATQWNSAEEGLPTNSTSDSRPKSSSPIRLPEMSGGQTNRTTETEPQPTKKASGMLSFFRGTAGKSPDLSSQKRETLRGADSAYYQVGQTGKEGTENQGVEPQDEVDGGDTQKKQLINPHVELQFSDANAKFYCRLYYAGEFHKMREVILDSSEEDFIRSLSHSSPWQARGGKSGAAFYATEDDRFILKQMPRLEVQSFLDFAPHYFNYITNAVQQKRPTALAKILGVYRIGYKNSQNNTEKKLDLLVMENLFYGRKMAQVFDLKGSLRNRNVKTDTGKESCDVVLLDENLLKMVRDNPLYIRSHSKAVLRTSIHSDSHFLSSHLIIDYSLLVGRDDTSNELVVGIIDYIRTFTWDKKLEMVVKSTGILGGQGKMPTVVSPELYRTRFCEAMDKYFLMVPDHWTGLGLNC
inactive: [1] -0.001 | [2] -0.081 | [3] -0.175 | [4] -0.032 | [5] 0.009 | [6] -0.033 | [7] 0.068 | [8] -0.106 | [9] 0.099 | [10] -0.025 | [11] 0.03 | [12] -0.036 | [13] -0.074 | [14] -0.096 | [15] 0.016 | [16] -0.037 | [17] -0.308 | [18] -0.044 | [19] -0.098 | [20] -0.047

PATL1 (UniProt Q86TB9)
inactive: [1] -0.075 | [2] -0.16 | [3] -0.127 | [4] -0.001 | [5] -0.135 | [6] -0.078 | [7] 0.131 | [8] 0.025 | [9] 0.155 | [10] -0.066 | [11] -0.015 | [12] -0.009 | [13] 0.076 | [14] 0.049 | [15] -0.035 | [16] -0.135 | [18] 0.069 | [19] 0.05 | [20] -0.115

PURA (UniProt Q00577)
Sequence of UniProt Q00577 (Q00577 whole entry, looked up): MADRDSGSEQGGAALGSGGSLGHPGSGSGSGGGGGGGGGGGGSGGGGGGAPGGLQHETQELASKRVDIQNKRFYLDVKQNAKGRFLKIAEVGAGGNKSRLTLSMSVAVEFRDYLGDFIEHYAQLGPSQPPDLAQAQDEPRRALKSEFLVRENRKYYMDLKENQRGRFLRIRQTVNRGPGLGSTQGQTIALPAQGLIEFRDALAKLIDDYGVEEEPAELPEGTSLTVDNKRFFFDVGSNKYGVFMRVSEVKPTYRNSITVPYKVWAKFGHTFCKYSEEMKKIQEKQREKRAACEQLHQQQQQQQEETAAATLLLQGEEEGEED
inactive: [1] 0.061 | [2] 0.063 | [3] 0.321 | [4] 0.001 | [5] 0.059 | [6] 0.347 | [7] 0.309 | [8] 0.076 | [9] 0.086 | [10] 0.04 | [11] -0.336 | [12] 0.277 | [13] -0.093 | [14] 0.179 | [15] -0.106 | [16] -0.052 | [17] -0.024 | [18] -0.113 | [19] 0.104 | [20] -0.071
